# Results from PubChem BioAssay (NCI).
# About 83,000 compounds went through this panel and 20% of them were active in at least one assay; those are over-represented in the sample as a whole.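 Compound tested at a single concentration for 48 hours in 96-well plates; a percent growth value below 10 was scored as active.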 Unmarked numbers belong to inactive results. Calls of active or inactive are those of the source.
# Test system: T-47D breast
# Experiment: NCI-60 one-dose screen, 48 h (100 = growth as untreated, 0 = no growth, -100 = all killed)
# Details: 10 µM unless noted
# Procedure: Growth inhibition of the T-47D human tumor cell line is measured as a screen for anti-cancer activity. Cells are grown in 96 well plates and exposed to the test compound for 48 hours. Compounds are tested at a single concentration, which is 10^-5 M for most compounds. The reported endpoint is percent growth (GI% or GIPRCNT), where numbers from 0 - 100% represent growth inhibition, and numbers from -100% - 0 represent cell death. For example, a value of 40 represents 60% growth inhibition. A value of 0 means no net growth occurred over the course of the experiment. A value of -40 indicates 40% of cells at the beginning of the experiment died by the end of the experiment. A value of -100 means all cells are dead at the end of the experiment.
# NCI-60 Human Tumor Cell Lines Screen was performed using the standard one-dose NCI protocol, which is described in more detail at https://dtp.cancer.gov/discovery_development/nci-60/default.htm.
# Compounds with GIPRCNT values below 10 were considered active. Activity score was based on GIPRCNT using the following formula: […]
# Score is 0 for GIPRCNT values of 100 or above, 50 for GIPRCNT values of 0, and 100 for GIPRCNT values of -100.
row,SMILES,growth
1,c1ccc2cc(Cn3cc(CSc4nc5ccccc5s4)nn3)ccc2c1,80.8%
2,O=C1CCC(C(=O)N/N=C/c2cc(F)ccc2F)N1 (stereo not given),97.2%
3,CC[C@H](Nc1nc(N)nc(C)c1C#N)c1nc2cccc(CN(C)c3ncc(C(=O)NO)cn3)c2c(=O)n1-c1ccccc1,-23.1% (active)
4,Cn1c(=O)[nH]c(=O)c2nc3c(nc21)-c1ccccc1C3=O,103%
5,CCOC(=O)CC[C@H](NC(=O)c1ccc(N(C)Cc2cnc3nc(N)nc(N)c3n2)c2ccccc12)C(=O)OCC,53.9%
6,CCCCCCCCn1ccc2cc(NC(=O)CN=[N+]=[N-])ccc21,94%
7,CCOC(=O)c1nnn(-c2no[n+]([O-])c2-c2ccc(OC)cc2)c1COc1cccc2cccnc12,53.1%
8,Cc1cc2oc(/C=C/c3ccccc3)cc(=O)c2c(C)c1Cl,87%
9,CCOC(=O)NC(=S)n1oc(=O)c2ccccc21,99.2%
10,CC(=O)c1sc(-c2ccc(F)cc2)cc1O,98.4%
11,COC1/C=C/OC2(C)Oc3c(C)c(O)c4c(O)c(c(/C=N/N(c5ccccc5)c5ccccc5)c(O)c4c3C2=O)NC(=O)C(C)=C/C=C/C(C)C(O)C(C)C(O)C(C)C(OC(C)=O)C1C (stereo not given),-3.9% (active)
12,Cc1cccc(-c2nc(C(C)C)sc2-c2ccnc(NCCCNS(=O)(=O)c3ccc(Cl)cc3)c2)c1,52.5%
13,Cc1cn(C)cn1,104%
14,COc1ccc2cc(C(=O)N3CCC([C@@H](C)C(=O)NCc4ccc5c(c4)OCO5)CC3)[nH]c2c1,17.3% [50 µM]
15,Cc1cc(C)c2c(c1)N(C)c1ncnc(-n3c(C)nc4cc(C)ccc43)c1CC2C (stereo not given),48.9%
16,c1csc(-c2cn3nc(-c4c[nH]c5ccccc45)sc3n2)c1,23.9%
17,CS(=O)(=O)Nc1cc(-c2ccc3ncnc(Nc4ccc5c(cnn5Cc5ccccc5F)c4)c3c2)cnc1Cl,-4.36% (active)
18,CCOC(=O)c1cnn(CC(C)O)c1NC(=O)NCc1cccc(F)c1 (stereo not given),100%
19,CCOc1ccc(/C=C/C(=O)c2cccc(OCCCOc3cccc(C(=O)/C=C/c4ccc(OCC)cc4)c3)c2)cc1,63.4%
20,O=C(NCCN1CCOCC1)OCc1ccc2c(Cl)cc(Cl)c(O)c2n1,74.8%

row,SMILES,growth
1,C=CN(C(=O)N1CCN(c2cc3c(cc2F)c(=O)c(C(=O)O)cn3C2CC2)CC1)c1nc(-c2ccccc2)cs1,78.9%
2,C/C(=N\Nc1ccccc1)c1ccc(NC2=CC(=O)c3ccccc3C2=O)cc1,38.8%
3,COc1cc(/C=C2\C(=O)N(CCCOc3cc(O)c4c(=O)cc(-c5ccccc5)oc4c3)c3ccccc32)cc(OC)c1O,44.6%
4,N#Cc1c(-c2ccccc2)nc2c(c(-c3ccccc3)nn2-c2ccccc2)c1-c1ccc(N2CCCCC2)cc1,94.5%
5,CCN(CCNc1ccc(C)c2sc3cc(Cl)ccc3c(=O)c12)CC(C)(C)O,69.5%
6,CCn1cc(C(=O)N/N=C/c2ccccc2)c(=O)c2cc(F)c(N3CCNC(C)C3)c(F)c21 (stereo not given),63.6%
7,CCOc1ccc(NC(=O)Nc2ccc(OCC)cc2)cc1,95.7%
8,CS(=O)(=O)Nc1cc(-c2ccc3ncnc(Nc4ccc5c(cnn5Cc5ccncc5)c4)c3c2)cnc1Cl,2.48% (active)
9,COc1cc(OC)c2c(=O)c3c(CC=C(C)C)cc(OC)c(O)c3oc2c1,57.7%
10,CN(C)/C(N)=N/N=C(\c1ccccc1)c1ccccn1,110%
11,CN1C(=O)N2CN3CCCN(C3)CN3C(=S)NC1C23 (stereo not given),105%
12,C#COc1cccc(Nc2ncnc3cc(NC(=O)[C@H](C)Cl)ccc23)c1,6.76% [6.25 µM] (active)
13,C[C@H]1[C@H](C)CC[C@]2(C(=O)NCCNCCN)CC[C@]3(C)C(=CC[C@@H]4[C@@]5(C)CCC(=O)C(C)(C)[C@@H]5CC[C@]43C)[C@H]12,39.8%
14,COCC(=O)Oc1cc(-c2ccc(C)cc2C)c(OC(=O)COC)c(-c2ccc(C)cc2C)c1,43.7%
15,C1CCC(N2CN3c4nonc4N4CN(C5CCCCC5)CN5c6nonc6N(C2)C3C45)CC1 (stereo not given),95.3%
16,O=C1/C(=C/c2ccc(Cl)cc2)CN(C(=O)C(Cl)Cl)C/C1=C\c1ccc(Cl)cc1,-58.3% (active)
17,O=C1CCCCN1c1ccc(C2=NCCCN2)cc1,57.8%
18,C=C(C)[C@@H]1CC[C@]2(C(=O)N3CCNCC3)CC[C@]3(C)[C@H](CC[C@@H]4[C@@](C)(CCC(=O)N5CCNCC5)[C@H](C(=C)C)CC[C@]43C)[C@@H]12,103%
19,COc1nc(/C=C\Nc2ccc3c(c2)OCCOCCOCCOCCO3)nc(OC)n1,87.5%
20,Ic1ccc(Nc2nc3nonc3nc2Nc2ccc(I)cc2)cc1,-9.49% (active)
